The source of these data is PubChem BioAssay (Tox21).

The nature of test [1]: qHTS assay to identify small molecule agonists of the hypoxia (HIF-1) signaling pathway - cell viability counter screen (AID 1224844; calls by dose curve; further: nearly all actives have a fitted effect of over 50% in size; further: potency means the concentration at half of the fitted maximal effect). In outline:
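Cytotoxicity measured by CellTiter-Glo ATP luminescence in the wells also read for beta-lactamase signal. Cells were HRE-bla ME-180 (2,000/well, 0.5% dialyzed FBS), exposed to compounds for 17 h at 37C.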
Background: Quantitative high-throughput screening tests each substance at several concentrations.

The nature of test [2]: qHTS assay to identify small molecule agonists of the hypoxia (HIF-1) signaling pathway (AID 1224846; active means well fitted activation curve with a large enough effect in the signal ratio in the repeat runs, not every such curve was filed as active; the % refers to the signal ratio). In outline: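 Compounds added to ME-180 cells carrying hypoxia-response-element beta-lactamase reporter (0.5% dialyzed FBS, 5 h preplating), 17 h at 37C; agonist activity detected by CCF4-AM B/G FRET read-out.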
A short description of test [3]: qHTS assay to identify small molecule antagonists of the estrogen related receptor (ERR) signaling pathway from Tox21 library (AID 1224848). Further: nearly all actives have a fitted effect of over 50% in size. Further: potency means the concentration at half of the fitted maximal effect. In outline: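 ERR cell line, 2,000 cells/well. 6 h settle, then compound (DMSO) added; 18 h at 37 C; ONE-Glo luminescence after 30 min RT.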
The nature of test [4]: qHTS RealTime-Glo MT Cell Viability Assay in HepG2 cells - 24 hour (AID 1224867). Further: nearly all actives have a fitted effect of over 50% in size. Further: potency means the concentration at half of the fitted maximal effect. In outline:
(§1)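 Cells + NanoLuc/prosubstrate dispensed (600 cells/well) → 5 h at 37 C/5% CO2 → compounds in DMSO transferred → 40 h incubation at 37 C, luminescence read at 0, 8, 16, 24, 32, 40 h.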

Test [5] can be described thus: A CellTox Green Cytotoxicity Assay to monitor cytotoxicity in HEK293 cells - 0 hour (AID 1224869). Further: nearly all actives have a fitted effect of over 50% in size. In outline: (§2)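 Fluorescence from a DNA-binding dye excluded by viable cells was measured repeatedly in the same HEK293 wells (600 cells/well) during continuous compound exposure at 37 C. Each assay gives one read point: 0, 8, 16, 24, 32 or 40 h.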
Test [6] in a line: qHTS RealTime-Glo MT Cell Viability Assay in HepG2 cells - 40 hour (AID 1224870). Further: nearly all actives have a fitted effect of over 50% in size. Further: potency means the concentration at half of the fitted maximal effect. An outline of the steps: (§3)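 Real-time viability: cells seeded at 600 per well together with NanoLuc and cell-permeant prosubstrate, compounds added after 5 h incubation. Luminescence tracked at 0, 8, 16, 24, 32 and 40 h of exposure.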
Test [7] in a line: A CellTox Green Cytotoxicity Assay to monitor cytotoxicity in HEK293 cells - 40 hour (AID 1224871). Further: nearly all actives have a fitted effect of over 45% in size. Further: potency means the concentration at half of the fitted maximal effect. An outline of the steps: as §2
Test [8] in a line: qHTS RealTime-Glo MT Cell Viability Assay in HepG2 cells - 8 hour (AID 1224873). Further: nearly all actives have a fitted effect of over 55% in size. Further: potency means the concentration at half of the fitted maximal effect. An outline of the steps: as §3
A short description of test [9]: A CellTox Green Cytotoxicity Assay to monitor cytotoxicity in HEK293 cells - 24 hour (AID 1224875). Further: nearly all actives have a fitted effect of over 45% in size. Further: potency means the concentration at half of the fitted maximal effect. An outline of the steps:
as §2

The nature of test [10]: A CellTox Green Cytotoxicity Assay to monitor cytotoxicity in HepG2 cells - 16 hour (AID 1224876). Further: nearly all actives have a fitted effect of over 45% in size. Further: potency means the concentration at half of the fitted maximal effect. An outline of the steps: (§4)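 Real-time cytotoxicity: fluorescence of a cell-impermeant cyanine dye binding DNA of dead HepG2 cells, measured repeatedly (0–40 h) during compound exposure at 37 C. Cells seeded 600/well with reagent, dosed after 5 h.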
A short description of test [11]: qHTS RealTime-Glo MT Cell Viability Assay in HepG2 cells - 32 hour (AID 1224877). Further: nearly all actives have a fitted effect of over 55% in size. Further: potency means the concentration at half of the fitted maximal effect. In outline:
as §1

The nature of test [12]: A CellTox Green Cytotoxicity Assay to monitor cytotoxicity in HepG2 cells - 24 hour (AID 1224878). Further: nearly all actives have a fitted effect of over 45% in size. Further: potency means the concentration at half of the fitted maximal effect. An outline of the steps: as §4
A short description of test [13]: A CellTox Green Cytotoxicity Assay to monitor cytotoxicity in HepG2 cells - 40 hour (AID 1224879). Further: nearly all actives have a fitted effect of over 40% in size. Further: potency means the concentration at half of the fitted maximal effect. In outline:
as §4

The nature of test [14]: qHTS RealTime-Glo MT Cell Viability Assay in HEK293 cells - 0 hour (AID 1224880). In outline:
(§5)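 Luminescence, which tracks viable cell number through reduction of the prosubstrate to a NanoLuc substrate, was read over continuous 37 C culture. Cells (600/well) were premixed with reagent and rested 5 h before 23 nL of compound in DMSO was pinned.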

Test [15] is described as follows: qHTS assay to identify small molecule agonists of H2AX - cell viability counter screen (AID 1224847; calls by dose curve; further: nearly all actives have a fitted effect of over 30% in size; further: potency means the concentration at half of the fitted maximal effect). An outline of the steps:
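Quantitative HTS viability measurement: CHO-K1 wild-type cells in serum (10% FBS) medium, short 3 hr drug exposure at 37C with 0.76% DMSO, CellTiter-Glo luminescent detection.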

The nature of test [16]: qHTS assay to identify small molecule agonists of the estrogen related receptor (ERR) signaling pathway from Tox21 library (AID 1224849; calls by dose curve; further: nearly all actives have a fitted effect of over 15% in size). The conditions noted are these: ERR reporter cell line, ONE-Glo luciferase, 18 h; at 92.4 µM (top of the series) unless noted. An outline of the steps:
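Luminescent agonist read-out (One-Glo, 30-minute room-temperature incubation) following 18-hour compound treatment at 37 C of the ERR cell line, which had been plated 6 hours before dosing.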

A short description of test [17]: qHTS RealTime-Glo MT Cell Viability Assay in HEK293 cells - 32 hour (AID 1224868). Further: nearly all actives have a fitted effect of over 50% in size. Further: potency means the concentration at half of the fitted maximal effect. An outline of the steps:
(§6)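 Tox21 10K qHTS, HEK293, 600 cells/well, RealTime-Glo reagent co-dispensed with cells; 5 h preincubation, compound by pintool, 37 C, luminescence at 0–40 h.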

The nature of test [18]: qHTS RealTime-Glo MT Cell Viability Assay in HEK293 cells - 16 hour (AID 1224872). Further: nearly all actives have a fitted effect of over 50% in size. Further: potency means the concentration at half of the fitted maximal effect. An outline of the steps: as §6
The nature of test [19]: qHTS RealTime-Glo MT Cell Viability Assay in HEK293 cells - 40 hour (AID 1224874). Further: nearly all actives have a fitted effect of over 50% in size. Further: potency means the concentration at half of the fitted maximal effect. The conditions noted are these: RealTime-Glo luminescence; max response: hits give low values. An outline of the steps: as §5

Values without a mark were called inactive. Inconclusive results are not listed. Calls of active or inactive are those of the source. Unless noted, the call rests on the fitted dose curve; in most records, active means well fitted curve in the direction sought with a large enough effect in the repeat runs; inconclusive means weak or mixed curves; inactive means no such curve, though single readings can be large; an effect the other way counts as inactive or inconclusive.
On the % scale 0 is the no-effect control and ±100 the full control effect.

For the compound `Oc1cccc(-c2ccccc2)c1`, the Potency result in test [1], in [3], in [4], in test [5], in [6] and in [7] was “inactive” in each case. For the same compound, the Potency result in test [8], in test [9], in test [10], in test [11], in test [12] and in test [13] was “inactive” in each case. Besides, the Potency result in test [14] was “inactive”. Moreover, the outcome in [2] was inactive.

`O=S(=O)(c1ccc(Cl)cc1)c1ccc(Cl)cc1`: the Potency entry in test [1], in [4], in test [5], in test [10], in test [11] and in [12] was “inactive” in each case. In addition, the Potency entry in [13] and in test [14] was “inactive” throughout. The results for the Potency in test [15] and in test [3] were 57.3 µM (active) and 13.9 µM (active), respectively. For the same compound, the activity change, positive = activation in test [16] was -35.9%.

Turning to `CCCN(CCC)c1c([N+](=O)[O-])cc(S(N)(=O)=O)cc1[N+](=O)[O-]`, the Potency in [1] is 37 µM (active); in test [15] it was 89.8 µM (active); in test [3], 48.6 µM (active); in test [4], 43.6 µM (active); in test [17], 18.5 µM (active); in test [6], 49 µM (active). Besides, the Potency in test [18] was 16.5 µM (active); in test [8], 24.5 µM (active); in test [19] it was 35.4 µM (active); in [9] it was 23.3 µM (active); in [10], 33.5 µM (active); in test [11] it was 43.6 µM (active). In addition, the values for the Potency in test [12] and in test [13] were 13.1 µM (active) and 11 µM (active), respectively. Also, in [16], the activity change, positive = activation is -56.8%. Also, the Potency entry in test [5] and in test [14] was “inactive” throughout.

`C[C@]12CC[C@@H]3c4ccc(OC(=O)N(CCCl)CCCl)cc4CC[C@H]3[C@@H]1CC[C@@H]2O`: the Potency entry in test [1], in test [15], in [3], in test [4], in test [17] and in [5] was “inactive” each time. Further, the Potency entry in [6], in test [7], in test [18], in [8], in test [9] and in test [10] was “inactive” throughout. The Potency result in test [11], in test [12], in [13] and in test [14] was “inactive” each time. Further, the activity change, positive = activation in test [16] was -21.8% [at 42.5 µM]. In addition, the max response in test [19] was -6.19%.

On to `c1cc[c]([Sb]([c]2ccccc2)[c]2ccccc2)cc1`, for which the Potency result in test [1], in test [4], in test [5], in test [6], in test [7] and in test [8] was “inactive” each time. For the same compound, the Potency entry in [9], in [10], in test [11], in test [12], in test [13] and in [14] was “inactive” throughout. Further, the compound was called inactive in [2]. The Potency in test [17] and in [19] was 54.9 µM (active) throughout.

In the case of `CCCCCCCCCCCCCCCCCCn1cc[n+](C)c1`, the Potency is 43.4 µM (active) in test [1]; 22.4 µM (active) in test [15]; 5.42 µM (active) in [3]; 7.72 µM (active) in test [17]; 21.7 µM (active) in [6]; 19.4 µM (active) in test [7]. The Potency in test [18] was 24.4 µM (active); in [19] it was 7.72 µM (active); in test [9] it was 21.7 µM (active); in [10], 38.7 µM (active); in test [11], 24.4 µM (active); in test [12], 24.4 µM (active). Further, the Potency in test [13] was 19.4 µM (active). Also, the activity change, positive = activation in test [16] is -74.3%. The Potency result in test [5] and in [8] was “inactive” each time.
